# Source: PubChem BioAssay (EPA / NIEHS)
# Calls of active or inactive are those of the source. How the source made its calls: active means hit-call score of the fitted dose curve at least 0.9, where 1 is the maximum; inactive means score below 0.9.
# Test: ATG_E_Box_CIS: Attagene CIS-FACTORIAL HepG2 Assay for human Enhancer Box (E-box) (AID 2282936)
# Settings: HepG2 E-box cis-reporter transcription, actives raise or lower the signal
# Description: ATG_CIS is a cell-based, multiplexed-readout assay that uses HepG2, a human liver cell line, with measurements taken at 24 hours after chemical dosing in a 24-well plate.ATG_E_Box_CIS is one of 52 assay component(s) measured or calculated from the ATG_CIS assay. It is designed to make measurements of mRNA induction, a form of inducible reporter, as detected with fluorescence intensity signals by Reverse transcription polymerase chain reaction (RT-PCR) and Capillary electrophoresis technology.Data from the assay component ATG_E_Box_CIS was analyzed into 1 assay endpoint. This assay endpoint, ATG_E_Box_CIS, was analyzed with bidirectional fitting relative to DMSO as the negative control and baseline of activity. Using a type of inducible reporter, measures of mRNA for gain or loss-of-signal activity can be used to understand the reporter gene at the transcription factor-level as they relate to the gene USF1. Furthermore, this assay endpoint can be referred to as a primary readout, because this assay has produced multiple assay endpoints where this one serves a reporter gene function. To generalize the intended target to other relatable targets, this assay endpoint is annotated to the dna binding intended target family, where the subfamily is basic helix-loop-helix protein.
# Human liver HepG2 cells are transiently transfected with multiple reporter transcription units (MRTUs) in 6-well plates using FuGene 6 reagent (Roche; 3 ml FuGene/1 mg DNA). The MRTU constructs are regulated by a cis-regulating element (promoter). […] A major difference between the CIS and TRANS system is that in CIS activities of endogenous TFs are measured, whereas the TRANS assay evaluates changes in activities of exogenous, chimeric NR-Gal4 proteins. […] At the end of 24 hour incubation, total RNA was isolated using TriZol reagent (Invitrogen). The isolated RNA is then reverse-transcribed using oligo(dT) primer and Mo-MLV reverse transcriptase (Invitrogen) with DNAse I (Ambion) treatment for 30 min. The one-tenth of the produced cDNA was amplified by PCR using Taq DNA polymerase (Invitrogen) and two reporter sequence-specific primers. The PCR products were fluorescently labeled by primer extension with 6-arboxyfluorescein (6-FAM) 5'-labeled reporter sequence-specific primer (2 min at 95 C, 20 s at 68 C and 10 min at 72 C) and these products were digested with 5U of HpaI (New England Biolabs) for 2h at 37 C. The fragments were purified using Qiaquick PCR columns (Qiagen), analyzed on an ABI 3130xL genetic analyzer (Applied Biosystems) with peak positions identified by using a set of X-rhodamine (ROX)-labeled MapMarker1000 molecular weight standards (BioVentures). The raw capillary electrophoresis data was processed using Attagraph software (Attagene).
SMILES,outcome,AC50
O=C1OC2(c3cc(Br)c(O)c(Br)c3Oc3c2cc(Br)c(O)c3Br)c2c(Cl)c(Cl)c(Cl)c(Cl)c21,inactive,
CN(C)CCOCCN(C)C,inactive,
BrC1CCC(Br)C(Br)CCC(Br)C(Br)CCC1Br (stereo not given),inactive,
CCCCCCCCCCCCOCCO,,50.6 µM (active)
CC1CCC(C(C)CS)CC1S (stereo not given),inactive,
C=C(C)C(=O)OCc1ccccc1,inactive,
O=C(O)c1cccc(C(F)(F)F)c1,inactive,
Cc1cccc(C)c1C,inactive,
Clc1ccc2c(c1)C(N1CCNCC1)=Nc1ccccc1O2,inactive,
O=S(=O)(O)NC1CCCCC1,inactive,
Cc1cc(C2(c3cc(C)c(O)cc3C)OS(=O)(=O)c3ccccc32)c(C)cc1O,inactive,
CC(=O)O[C@]1(C(C)=O)CC[C@H]2[C@@H]3C[C@H](C)C4=CC(=O)CC[C@]4(C)[C@H]3CC[C@@]21C,inactive,
OCC(CO)(CO)COCC(CO)(CO)CO,inactive,
C=O,inactive,
Clc1sc(Cl)c(Cl)c1Cl,inactive,
Cc1ccc(O)c(C(C)(C)C)c1,inactive,
CC[C@]12CCCN3CCc4c(n(c5ccccc45)[C@@](O)(C(=O)OC)C1)[C@@H]32,inactive,
CC(C)(C)C(=O)c1ccccc1,inactive,
NCCNCCN,inactive,
CCCCC[Si](OCC)(OCC)OCC,inactive,

SMILES,outcome,AC50
c1ccc2c(c1)c1cccc3ccc4cccc2c4c31,inactive,
FC1(F)C(F)(F)C(F)(F)C2(F)C(F)(C1(F)F)C(F)(F)C(F)(F)C1(F)C(F)(F)C(F)(F)C(F)(F)C(F)(F)C12F (stereo not given),inactive,
Cc1ccc(C=O)s1,inactive,
C=CC(C)(CCC=C(C)C)OC=O (stereo not given),inactive,
CC(C)(C)c1n[nH]c(=S)n(N)c1=O,inactive,
CCCCC/C=C/C=C/C=O,inactive,
C=C[C@@H](C)CCC=C(C)C,inactive,
CO[Si](C)(OC)c1ccccc1,inactive,
CCCCCCCCCCCCCCCC(=O)OC[C@H](O)[C@H]1OC(=O)C(O)=C1O,inactive,
CC(CCO)CCc1ccccc1 (stereo not given),inactive,
OC1OC[C@@H](O)[C@H](O)[C@H]1O (stereo not given in full),inactive,
C=C(C)[C@@H]1CCC2=CC(=O)C[C@@H](C)[C@]2(C)C1,inactive,
COc1ccc(NC(=O)CC(C)=O)cc1,inactive,
CCCCCCCCCCCCCCCC(=O)O,inactive,
CC(C)(CO)[N+](=O)[O-],inactive,
Clc1ccc(Cl)c(Cl)c1Cl,inactive,
Cc1ccc(C=O)cc1,inactive,
C=CC(C)(C)O,inactive,
NCCCCCCN,inactive,
CCCCC(CC)COC(=O)/C=C\C(=O)OCC(CC)CCCC (stereo not given),inactive,
